According to PubChem BioAssay AID1233 (SRMLSC, 2008):
Results with a measured potency or affinity are listed apart.

The compounds below were run against HMG-CoA reductase [Enterococcus faecalis] (UniProt Q9FD70) (assay: class II HMG-CoA reductase inhibition potency – biochemical, Enterococcus faecalis, confirmation (AID 1233;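 also: 0% = full reaction carrier wells and 100% = background wells lacking mevalonate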)). Conditions: purified E. faecalis HMGR, NADPH absorbance 340 nm kinetics; series mostly up to 100 µM; inhibition: at the top concentration.

inhibition, inactive:
COCc1c(C(=O)Nc2nc(C)cs2)oc2ccccc12 -0.65%, COc1cc(SC)ccc1C(=O)NCc1ccc(C)cc1 2.66%, Cc1cc(/C=C(\C#N)C(=O)NCc2cccs2)c(C)[nH]1 -9.51%, CC(C)(C)[C@H]1C=C(C(=O)N2CCN(Cc3ccc4c(c3)OCO4)CC2)O[C@@H](OCc2ccc(CO)cc2)C1 -1.99%, COCCN(C(=O)CNC(=O)c1cccs1)C(C(=O)NC1CCCCC1)c1ccco1 (stereo not given) -0.13%, O=C(Nc1ccncc1)c1ccc(C(=O)Nc2ccncc2)cc1 -3.46%, Cc1ccc(C(=O)NCc2ccccc2)c(F)c1F -0.35%, COc1oc(-c2ccc(Cl)cc2)nc1C(F)(F)F -9.81%, Cc1ccc(NC(=O)NC2CCCCC2)cc1S(=O)(=O)N1CCOCC1 1.4%, CCOc1cc(N2CCOCC2)c(OCC)cc1NC(=O)CC12CC3CC(CC(C3)C1)C2 -4%, CCN(C(=O)CCc1nc(-c2ccccc2F)no1)c1cc(OC)ccc1OC -4.63%, COC(=O)c1cc(NC(=O)CSc2nnc(N)s2)ccc1Cl -0.91%, COc1ccc(NCc2nnc(SCCN3CCCCC3)n2-c2ccc(C)cc2)cc1 -4.43%, Cc1ncc([N+](=O)[O-])n1CC(C)O (stereo not given) -3.39%, Cc1ccc(NS(=O)(=O)c2ccc(NC(=O)[C@@H]3CCCC[C@@H]3C(=O)O)cc2)c(C)c1 -4.04%, CCOC(=O)c1ccc(Nc2nc(C(=O)OCC)nc3ccccc23)cc1 -2.7%, O=C(CSc1nc(-c2ccccc2)cs1)N1CCc2ccccc21 -6.01%, COc1ccc(/C=N/NC(=O)C(C)Sc2ccccn2)cc1[N+](=O)[O-] (stereo not given) -10%, CNC(=S)N/N=C(\C)c1ccc(N2CCOCC2)cc1 2.77%, O=C(Nc1ccc2c(c1)OCO2)c1noc2c1CCCCC2 -1.8%
